The text below walks through data of PubChem BioAssay AID485344 (National Center for Advancing Translational Sciences (NCATS), 2010).

Where “and” joins values, the source holds several entries; their conditions need not be identical. Equal entries are not always repeated. Among all 340,000 compounds or so, about 6,900 (2%) were called active. No stated cut-off is given here; in the data, active means inhibition above about 30%; inactive means below that, where a call was filed. For the sample, actives were picked, then their nearest neighbours and some compounds at random. A structure can be active in one record and inactive in another.

D(2) dopamine receptor (Homo sapiens), sequence (P14416 whole entry, looked up): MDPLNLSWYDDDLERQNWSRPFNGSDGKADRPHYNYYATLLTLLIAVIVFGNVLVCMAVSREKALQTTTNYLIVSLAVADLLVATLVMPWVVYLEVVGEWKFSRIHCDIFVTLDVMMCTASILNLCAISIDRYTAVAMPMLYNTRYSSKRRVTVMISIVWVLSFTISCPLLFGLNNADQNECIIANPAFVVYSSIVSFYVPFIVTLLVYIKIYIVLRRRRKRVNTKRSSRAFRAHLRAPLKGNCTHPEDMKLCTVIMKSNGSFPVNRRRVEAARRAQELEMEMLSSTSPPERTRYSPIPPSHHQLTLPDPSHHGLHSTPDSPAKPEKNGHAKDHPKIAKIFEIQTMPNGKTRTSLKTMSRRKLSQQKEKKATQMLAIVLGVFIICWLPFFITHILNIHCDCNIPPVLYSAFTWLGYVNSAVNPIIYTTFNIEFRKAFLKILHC

For the test, the target named is D(2) dopamine receptor (Homo sapiens) (UniProt P14416). The test is described as follows: HTS Assay for Allosteric Antagonists of the Human D2 Dopamine Receptor: Primary Screen for Antagonists. Further: 0% is about no effect. To be noted: HEK293 TREx D2 cells, calcium flux, dopamine EC80; at 10 µM; stronger effect = higher value. The method in brief:
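Tetracycline-induced HEK293 TREx cells expressing D2 receptor forced-coupled to calcium signalling, loaded with no-wash calcium dye. Compounds added and calcium flux read 180 s, then dopamine added at EC80 and read a further 180 s.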
For orientation: A change in cytosolic calcium serves as a functional read-out for many receptors and channels.
`CC1(C)NC(=O)N(CC(=O)N2CCN(S(=O)(=O)c3ccccc3F)CC2)C1=O`: the inhibition was -6.83% (inactive).
With `CC(=O)c1c(C)c[nH]c1C`, the inhibition was 31.1% (active).
Next, `COc1ccc(C2CC(c3cccs3)=NN2C(=O)CSc2nncs2)cc1OC` (centres undefined): -4.05% (inactive).
Next, `O=S(=O)(c1ccc(SCc2ccc(Br)cc2)nc1)N1CCOCC1`: -7.49% (inactive); `CCOc1cc2[nH]c(=O)n(Cc3ccc(C(=O)NCCCN4CCCC4=O)cc3)c(=O)c2cc1OCC`: 9.71% (inactive); `COc1cc(/C=N/NC(=O)Cc2ccccc2)cc(OC)c1OC`: 1.38% (inactive).
Next, `Cc1ccc(NC(=S)N(CCCN2CCC(C)CC2)Cc2ccco2)cc1`: 34.7% (active); `CC(C)CNC(=O)c1cc(-c2ccc(Br)cc2)on1`: -7.31% (inactive); `Cc1ccc(/C=N/NC(=S)Nc2cccc(S(=O)(=O)N(C)C)c2)o1`: -10.5% (inactive).
Regarding `Cc1c(/C=N\NC(=O)c2cc3ccccc3o2)c2ccccc2n1C`, the inhibition is 33.1% (active).
`Cc1ccccc1-c1cc(C(=O)NCC2CC2)n(CC2CC(c3cccnc3)=NO2)n1` (centres undefined): the inhibition was 2.25% (inactive).
Consider `CCn1cc(C(=O)N2CCN(C3CCCCC3)CC2)c2cc(OC)c(OC)cc2c1=O`, for which the inhibition is 2.69% (inactive).
Next, `CC(OC(=O)c1cc2ccccc2o1)C(=O)Nc1ccc(N2CCOCC2)cc1` (centres undefined): 8.62% (inactive).
Next, `CN(C)CCOCCOc1ccc(Cl)c2ccccc12`: -4.55% (inactive); `CC1CCCCC12NC(=O)N(CC(=O)OCC(=O)NCc1ccc(F)cc1)C2=O` (centres undefined): -29.1% (inactive).
As to `O=C(N[C@@H](Cc1ccccc1)C(=O)OCc1ccccc1)c1nc[nH]c1C(=O)NC1CCNCC1`, the inhibition is 76.1% (active).
Under `Cc1ccc(OCC(=O)N2CCN(S(=O)(=O)c3ccc(Cl)s3)CC2)cc1C` stands -12% (inactive); under `COc1ccc(OC)c(CNC(=O)C2CCCN(c3nc4ccccc4o3)C2)c1` (centres undefined), -3% (inactive).
Next, `O=C(COC(=O)c1ncc(Cl)c(Cl)c1Cl)NCc1ccccc1`: 6.01% (inactive).
With `CCCCN(C)c1ccc([N+](=O)[O-])cc1`, the inhibition was -0.645% (inactive).
`CC(NC(=O)c1ccccc1SCC(=O)N1CCCC1)c1ccccc1` (centres undefined): the inhibition was 5.13% (inactive).
Next, `Cc1ccc(C2C3=C(Nc4[nH]n(-c5ccccc5)c(=O)c42)c2ccccc2C3=O)cc1` (centres undefined): -28.5% (inactive); `COC(=O)/C(=C1\Oc2ccc(C(C)(C)C)cc2S1)C(F)(F)F`: 0.21% (inactive); `COc1ccc(Cn2nnc3c(=O)[nH]c(C4CCN(C(=O)c5ccccc5Cl)CC4)nc32)cc1`: 5.81% (inactive).
As to `c1ccc2c(c1)OCC(CNc1ncnc3nc[nH]c13)O2` (centres undefined), the inhibition was -3.03% (inactive).
Next, `CC(=O)N1c2ccc(S(=O)(=O)NCCC(=O)N(C)C3CCCCC3)cc2CC1C` (centres undefined): -4.33% (inactive); `Cc1cccc(Nc2nnc(SCC(=O)c3c(N)n(C4CC4)c(=O)[nH]c3=O)s2)c1C`: -24.6% (inactive).
Turning to `CCCn1nc(C(=O)Nc2ccc3nc(C)sc3c2)c2ccccc2c1=O`, the inhibition is 31% (active).
In the case of `COC(=O)[C@H]1[C@H]2C[C@H]3c4[nH]c5ccccc5c4CCN3C[C@@H]2CC[C@@H]1O`, the inhibition was -5.26% (inactive) and 43.4% (active).
Under `Cc1ccccc1N1CCN(CCCN2C(=O)C3CCCCN3C2=O)CC1` (centres undefined) stands -27.4% (inactive); under `CC1CCCC(NC(=O)c2cc(S(=O)(=O)N3CCCCC3)ccc2Cl)C1C` (centres undefined), -4.83% (inactive); under `Cc1c(NS(=O)(=O)c2cc(C(=O)NCCc3ccc(F)cc3)cc(Cl)c2Cl)c(=O)n(-c2ccccc2)n1C`, 0.733% (inactive).
Under `Nn1c(SCC(=O)NC(=O)NC2CCCC2)nnc1-c1ccccc1F` stands 88.5% (active).
As to `O=C(CCCCn1c(=O)[nH]c2ccccc2c1=O)NCc1ccc2c(c1)OCO2`, the inhibition is -1.23% (inactive).
Next, `Cc1noc(C)c1COc1ccccc1C(=O)N(C)CC(=O)Nc1cccc(F)c1`: 6.3% (inactive).
As to `O=C(Nc1ccccc1)C1CC(=O)n2c(nc3ccccc32)N1` (centres undefined), the inhibition was 33.6% (active).
As to `COC(=O)C1=C(C)NC2=C(C(=O)c3ccccc32)C1c1ccc(-c2ccc(C(=O)O)cc2)o1` (centres undefined), the inhibition was 54.8% (active).
Under `O=C(Cc1ccc(-n2c(=O)[nH]c3ccccc3c2=O)cc1)N1CCN(c2cccc(Cl)c2)CC1` stands 11.5% (inactive).
Regarding `CC(=O)N(CC1CCCO1)C1(C(=O)NC2CCCC2)CCCCC1` (centres undefined), the inhibition was -1.19% (inactive).
Next, `CCCCC(=O)NNC(=S)NC(=O)C(c1ccccc1)c1ccccc1`: 40.2% (active); `O=c1cc(CN2CCN(c3cccc(Cl)c3)CC2)c2cc3c(cc2o1)CCCC3`: -7.58% (inactive).
Under `CN(CC(=O)NCc1ccc2c(c1)OCO2)CC(=O)Nc1ccc(F)c(F)c1F` stands -25.8% (inactive); under `COc1ccc(Cl)cc1NC(=O)CNc1ccccc1F`, 0.751% (inactive).
Next, `COc1ccc(C)cc1S(=O)(=O)Nc1cc2c3c(c1)CCC(=O)N3CCC2`: 6.3% (inactive); `COc1ccc(-c2nn(-c3ccccc3)cc2/C=C\C(=O)Nc2ccc(C(=O)O)cc2)cc1`: 0.137% (inactive).
`O=C(NC(=O)c1ccccc1)NC(=O)c1ccccc1`: the inhibition is 27% (inactive).
As to `O=C(NCc1ccncc1)c1cccc(NS(=O)(=O)c2ccc(F)c(F)c2)c1`, the inhibition is 26.4% (inactive).
Under `O=C(NNC(=S)NC1CCCCC1)c1ccccc1Cl` stands -5.96% (inactive); under `CCCCN1C(=O)C(=O)N(CC(=O)Nc2cccc(C(C)=O)c2)C1=O`, 2.29% (inactive); under `O=C(CSc1nc(C2CC2)nc2ccccc12)Nc1cccc(O)c1`, 6.46% (inactive).
Under `O=C(NC(=O)c1ccccc1)Nc1ccccc1O` stands 40% (active); under `CC(C)Oc1ccc(S(=O)(=O)N2CCOCC2)cc1NC(=O)C1CCCC1`, -5.29% (inactive); under `CC(C)=CCC/C(C)=C/C(=O)O`, 55.4% (active).
Next, `CC(=O)Nc1ccc(SCC(=O)Nc2ccccc2Oc2ccccc2)cc1`: -7.41% (inactive); `CCCNC(=O)NC(=O)COC(=O)CC(NC(N)=O)c1ccc(Cl)cc1` (centres undefined): -5.2% (inactive).
For `CCN(CC(=O)Nc1ccc(S(=O)(=O)N2CCCC2)cc1)CC(=O)Nc1cccc(OC)c1`, the inhibition was -1.82% (inactive).
Next, `Cc1sc2nc(COC(=O)C(NC(=O)c3ccc(Cl)cc3Cl)C(C)C)[nH]c(=O)c2c1C` (centres undefined): 4.89% (inactive).
For the compound `COc1cccc(-n2c(Cc3cc(=O)[nH]c(=O)[nH]3)nnc2SCC(=O)Nc2ccccc2)c1`, the inhibition was -4.57% (inactive).
Consider `O=C(OCC(=O)N1CCc2ccccc21)C1CCCN1S(=O)(=O)c1ccc(Cl)cc1` (centres undefined), for which the inhibition is -11.4% (inactive).

For orientation: inhibition means the change of the read-out against control, counted positive when it falls.
